An excerpt weighted towards active compounds, which were near 4.5% of everything screened.
BJeLR viability: BJeLR cell viability loss | BJeLR (HRASV12) viability, CellTiter-Glo ATP luminescence, 48 h | inhibition, % (test concentration not listed) | 300,000 tested, 0.17% active | AID 1554; in the data active = inhibition above about 50%
GDH-TPI counter: inhibits GDH-TPI coupling enzymes, artifact for Mtb FBA screen; GDH-TPI coupled enzyme counterscreen, NADH absorbance; inhibition, % at 4.8 µM; 360,000 tested, 1.2% active; in the data active = inhibition above about 30%;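 note: 0% = DMSO wells and 100% = wells lacking the enzyme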
FBA Mtb inh: inhibits M. tuberculosis FBA enzyme | 360,000 tested, 2.3% active | inhibition, % at 1 µM | P9WQA3 | purified M. tuberculosis FBA, fluorescence read-out; in the data active = inhibition above about 27%;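 note: 0% = vehicle and 100% = reference inhibitor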
PrPC TRFRET: cell surface PrPC inhibition, primary TR-FRET screen; 370,000 tested, 0.43% active; TR-FRET read-out; inhibition, % at 13.8 µM; P04156; AID 720596; in the data active = inhibition above about 24%; note: 0% = median of the test wells and 100% = reference compound wells
PrP 5UTR inh: suppresses PrP 5' UTR mRNA reporter expression. cell-based PrP 5' UTR mRNA reporter, plate reader. AID 488862. 340,000 tested, 0.35% active. inhibition, % (test concentration not listed); in the data active = inhibition above about 52%; note: 0 = median of the neutral control wells
PfHsp40 rescue: rescue of PfHsp40-mediated yeast toxicity; S. cerevisiae expressing PfHsp40, growth rescue, ATP luminescence; growth rescue, % at 12.5 µM; 340,000 tested, 0.68% active; in the data active = growth rescue above about 28%, passing the limit was not always enough;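 note: yeast W303a lacking pdr1 and pdr3 grown in galactose medium; growth measured after three days at 30 °C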
PrPC TRFRET cf: confirmation of inhibitors of cell surface human prion protein | shares compounds with PrPC TRFRET | cell surface PrPC level, TR-FRET | inhibition, % at 13.8 µM | 1,500 tested, 65% active | AID 743200; in the data active = inhibition above about 25%
LD9 cytotox: LD9 cell cytotoxicity, PrPc inhibitor counter-screen | inhibition, % at 13.8 µM | shares compounds with PrPC TRFRET | LD9 cells cytotoxicity, luminescence viability | AID 743201 | 1,500 tested, 29% active; in the data active = inhibition above about 9.5%
* hit, by the source's call; . = no result given.

SMILES | BJeLR viability | GDH-TPI counter | FBA Mtb inh | PrPC TRFRET | PrP 5UTR inh | PfHsp40 rescue | PrPC TRFRET cf | LD9 cytotox
CCCS(=O)(=O)N1CCC(C(=O)NCCC(C)C)CC1 | 7 | -4 | 7 | -1 | -13 | 0 | . | .
Cc1ccc(N=Nc2c(C)[nH]n(C(N)=S)c2=O)cc1C | -2 | 16 | -5 | -1 | -134 | -1 | . | .
CCOc1ccccc1NC(=O)Nc1ccc(Cl)cc1 | 1 | 4 | 10 | 26* | -1 | 1 | 13 | 0
COc1ccc(NC(=O)c2cc(-c3cc(Cl)ccc3C)n[nH]2)cc1OC | . | 3 | -4 | 25* | . | . | 28* | 15*
O=C(NC1CCCCCC1)c1cc(S(=O)(=O)N2CCOCC2)ccc1N1CCCCC1 | -3 | 22 | 2 | 28* | -5 | 0 | 18 | -3
CCC(NC(=O)c1ccc2c(c1)c(C)c(C)n2Cc1ccc(Cl)cc1)c1ccccc1 (stereo not given) | . | . | . | 1 | . | . | . | .
CCOC(=O)CSc1nc(Cc2ccccc2)nc2ccccc12 | 7 | 1 | -1 | 64* | -11 | 6 | 89* | -1
CCOC(=O)c1c(C)[nH]c(C(=O)OCC(=O)Nc2sccc2C(N)=O)c1C | 16 | 5 | 1 | 33* | -44 | -1 | 18 | 44*
COc1ccc(C(CNC(=O)Cc2ccc(-c3ccccc3)cc2)N(C)C)cc1 (stereo not given) | -2 | -2 | -2 | 11 | -12 | 0 | . | .
C=CCN1C(=O)[C@@H](CC(=O)N2CCCCC2)[C@]2(C(=O)OC)CCCCC=C12 | . | . | . | -2 | . | . | . | .
COc1ccc(CCNc2cc(C)nc3c(-c4ccccc4)cnn23)cc1OC | 11 | 9 | 9 | 3 | -9 | 2 | . | .
CC1(Cc2cccc(F)c2)C(=O)Nc2ccc(S(=O)(=O)NC3CCCCC3)cc21 (stereo not given) | . | 2 | -2 | 36* | . | . | 8 | -4
COc1ccc2c(C)c(C(=O)O)oc2c1 | -18 | 6 | 17 | 28* | -23 | 1 | 30* | -1
O=C(NCc1cccnc1)c1c(O)c2cccc3c2n(c1=O)CCC3 | 7 | 3 | 1 | 32* | 1 | 60* | 39* | -7
O=C1CC(c2ccccc2)n2nc(N3C(=O)c4ccccc4C3=O)nc2N1 (stereo not given) | -4 | 0 | 1 | -5 | -11 | 0 | . | .
COc1ccc(/C=C/C(=O)NCCn2c(C)cc3ccccc32)cc1OC | 3 | 20 | 0 | 64* | -3 | -1 | 2 | 6
COc1ccc(-c2cc(C(=O)Nc3cc(C)on3)no2)cc1 | -2 | . | . | 1 | -22 | 1 | . | .
Cc1ccc(-c2nnc(SCC(=O)Nc3ccc(-c4nc5ccc(C)cc5s4)cc3)n2Cc2ccco2)cc1 | . | . | . | -4 | . | . | . | .
Cc1csc(NC(=O)c2cc3c(s2)CCCCC3)n1 | 14 | 4 | -9 | 25* | 49 | 2 | 16 | 1
COC(=O)CSc1nc(COc2ccccc2)nc2ccccc12 | -6 | 6 | -1 | 49* | -8 | 0 | 66* | -6
c1ccc2cc3[nH]c(CNc4nc(N5CCOCC5)nc5c4ncn5-c4ccsc4)nc3cc2c1 | . | . | . | 25* | . | . | 38* | 13*
COc1ccccc1CNCc1cc(=O)oc2c(C)c(C)ccc12 | 12 | 0 | 5 | -2 | -2 | 2 | . | .
CC(C)OC(=O)CSc1nc(Cc2ccccc2)nc2ccccc12 | 6 | 0 | 0 | 60* | -19 | 1 | 87* | 3
CCOc1ccc(N2C(=O)C(=O)/C(=C(/O)c3ccccc3)C2c2ccccc2[N+](=O)[O-])cc1 (stereo not given) | 3 | 15 | 1 | -3 | -20 | 0 | . | .
COc1cc(NC(=O)c2cc(S(=O)(=O)N3CCCCC3)c[nH]2)cc(OC)c1 | -1 | 3 | 1 | 9 | -24 | -1 | . | .
SMILES | BJeLR viability | GDH-TPI counter | FBA Mtb inh | PrPC TRFRET | PrP 5UTR inh | PfHsp40 rescue | PrPC TRFRET cf | LD9 cytotox
CN1/C(=C\C(=S)NC(=O)c2cccc(Br)c2)C(C)(C)c2ccccc21 | 2 | 8 | -12 | 25* | -18 | 3 | 30* | 16*
COc1ccc(CN2C(=O)CSCCC2(C)c2nnnn2-c2c(C)cccc2C)cc1 (stereo not given) | . | . | . | -3 | . | . | . | .
COC(=O)c1ccc(Cn2ccc3ccc(-c4ccc5ccn(C(=O)c6ccccc6C)c5c4)cc32)cc1 | . | . | . | 2 | . | . | . | .
CCC(C)(C)n1nnnc1CN(Cc1ccc(Cl)cc1)Cc1ccco1 | 7 | 8 | 3 | 13 | -7 | 11 | . | .
COc1ccc(NC(=O)c2cc3c(C)nn(-c4ccccc4)c3s2)cc1 | . | . | . | 14 | . | . | . | .
O=C(CCn1nnc(-c2cccs2)n1)NCc1cccs1 | . | . | . | -1 | . | . | . | .
COc1ccc(CNC(=O)[C@@H](NC(=O)C2CCN(C(=O)[C@@H](N)Cc3ccccc3)CC2)C(C)C)cc1 | 1 | 13 | 5 | 5 | -5 | -1 | . | .
Cc1ccc(C(C)C)c(OCc2ccc(C(=O)N/N=C/c3ccc(O)cc3O)cc2)c1 | 35 | 13 | 2 | 38* | 35 | 1 | 43* | 17*
CC(=O)NC(c1ccc(C(C)C)cc1)c1ccc2cccnc2c1O (stereo not given) | 35 | 1 | -6 | 26* | 33 | -1 | 28* | 22*
c1ccc(CN2CCN(Cc3cn4cccnc4n3)CC2)cc1 | -1 | 0 | 8 | 3 | -16 | 0 | . | .
COc1cc(C(=O)Nc2ccc3c(c2)ncn3C)cc(OC)c1OC | 29 | -1 | -2 | 77* | -12 | 0 | 73* | 0
CC1CCN(C(=O)CSc2nnc(CSc3ncccn3)n2C)CC1 | 3 | -14 | 5 | 25* | -22 | -1 | 7 | -2
CCCN(CCC)CCCNC(=S)Nc1ccc2nc(N3CCN(CC)CC3)cc(C)c2c1 | -9 | 28 | 7 | -6 | -25 | -1 | . | .
O=C(N/N=C/C(Cl)=C\c1ccccc1)c1cccs1 | -12 | 28 | 1 | 1 | -83 | 1 | . | .
CCCNC(=O)c1ccc2c(=O)c(O)c(C)[nH]c2c1 | 9 | 8 | 2 | -2 | -10 | 1 | . | .
S=c1nc(-c2ccccc2)n(CCCn2ccnc2)c2c1CCCC2 | -9 | 41* | 1 | 47* | -9 | 0 | 46* | -2
CCC(=O)N1Cc2cc(C(=O)N(C)C)nc(-c3cccc(-c4cncnc4)c3)c2[C@@H]1CCO | . | . | . | 7 | . | . | . | .
COc1cc(-c2nc3ccc(C)cn3c2NCc2ccccc2)ccc1SC1CCCCC1 | 1 | 12 | 39* | 25* | -4 | 0 | 14 | 11*
S=c1[nH]nc(-c2cccc(Br)c2)o1 | -5 | 8 | 20 | 25* | -15 | -1 | 36* | -3
C/C(=N\NC(=O)c1cc2ccccc2cc1O)c1ccccn1 | 8 | 20 | 4 | -4 | 25 | 0 | . | .

Assay outcomes: PubChem BioAssay, several laboratories
